Only some compounds are listed: those with a hit (about 1.8% of all), similar ones and a draw of the others.
TRPML1 blocker – inhibitors of human TRPML1 channel; 390,000 compounds, 0.02% hits; Q9GZU1; TRPML1-inducible cells, Ca2+ dye fluorescence, FDSS; hits give low values; inhibition of EC80 agonist-evoked calcium signal; activity change, negative = inhibition, % (no concentration beside the values); AID 624415; in the data active = activity change below about -50%; inconclusive = between about -30% and that limit;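 note: stimulus is agonist 54-4 at its EC80 concentration; % is set by controls: 0 for no effect and ±100 for the full control effect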
Target sequence (Q9GZU1 whole entry, looked up): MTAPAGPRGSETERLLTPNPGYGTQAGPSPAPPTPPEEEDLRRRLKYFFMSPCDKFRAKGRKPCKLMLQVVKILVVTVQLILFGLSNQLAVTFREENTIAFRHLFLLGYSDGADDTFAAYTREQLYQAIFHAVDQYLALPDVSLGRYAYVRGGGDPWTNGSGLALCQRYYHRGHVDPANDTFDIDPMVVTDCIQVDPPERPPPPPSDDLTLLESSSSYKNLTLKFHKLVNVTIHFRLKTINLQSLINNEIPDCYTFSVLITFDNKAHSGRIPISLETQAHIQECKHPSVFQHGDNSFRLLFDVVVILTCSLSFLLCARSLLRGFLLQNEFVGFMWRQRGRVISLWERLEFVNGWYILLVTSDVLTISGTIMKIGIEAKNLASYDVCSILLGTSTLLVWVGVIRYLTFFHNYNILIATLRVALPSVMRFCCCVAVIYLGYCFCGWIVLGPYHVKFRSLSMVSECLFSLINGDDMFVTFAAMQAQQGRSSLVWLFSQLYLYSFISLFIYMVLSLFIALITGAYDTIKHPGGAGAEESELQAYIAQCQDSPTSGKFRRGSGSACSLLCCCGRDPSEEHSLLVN
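Tet-induced TRPML1-DL cells loaded with Ca8 no-wash calcium dye were read kinetically on FDSS. Compound addition was followed by EC80 agonist 54-4 (4 uM final); inhibition was read over 110 s.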
GLP1R ag – agonists of human GLP-1 receptor; P43220; HEK293 GLP-1R CRE-luciferase, luminescence, 4-6 h; cells express a hypersensitive GLP-1R form; Potency, µM (highest dose often 45.6 µM), for inactives: at the highest dose activation, usual class: activators; 380,000 compounds, 0.007% hits; note: potency is the fitted concentration of half-maximal effect; % of control where 0% means no effect
TRPML1 agonist – agonists of human TRPML1 channel. Q9GZU1. TRPML1-expressing cells, Ca2+ dye fluorescence, FDSS. activation, % (test concentration not listed). 410,000 compounds, 0.12% hits. AID 624414; in the data active = activation above about 50%; inconclusive = mostly about 30% to 49%; note: 0% is about no effect
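Cells: TRPML1-DL, 1X Tet inducer, ~16 h at 37 degrees C/5% CO2. Dye: ABD Ca8 no-wash + quencher, 45-90 min RT. Read: 10 s baseline, compound add, 110 s agonist phase; 54-4 EC80 (4uM final), 110 s antagonist phase.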
GLP-1R inv ag – acts as inverse agonist at human GLP-1 receptor; Potency, µM (titrated, usually from 38.3 µM), for inactives: top-dose activity change, negative = inhibition, actives largely listed as inhibitors; 410,000 compounds, 1.6% hits; HEK293 GLP-1R CRE-luciferase, luminescence, 24 h; GLP-1R form is constitutively active; AID 624417; note: potency is the fitted concentration of half-maximal effect; % is set by controls: 0 for no effect and ±100 for the full control effect; nearly all actives have a fitted effect of over 55% in size
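qHTS in 1536-well format: reporter HEK293 cells expressing constitutive GLP-1R activity in DMEM + 10% Nu serum, 24 hr with compounds at 37 deg C, luminescence read after 12 min with detection reagent.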
GLP1R cytotox – cytotoxicity in counter-screen for GLP-1R inverse agonists; 410,000 compounds, 0.13% hits; AID 624418; HEK293 cAMP-luciferase reporter cells, luminescence, 24 h; Potency, µM (top dose mostly 38.3 µM), inactives show at the top dose activity change, negative = inhibition, usual class: inhibitors;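 note: loss of luciferase light is scored as toxicity; potency is the fitted concentration of half-maximal effect; % is set by controls: 0 for no effect and ±100 for the full control effect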
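To flag toxic compounds, the library was rerun on cells for 24 hr at 37 deg C and 5% CO2. Viability-linked luminescence was captured 12 min after adding luciferase detection reagent.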
Active calls of the source: *; i = inactive; ? = inconclusive; · = no result shown. Unless noted, calls come from the whole dose curve; as a rule, active = well fitted curve in the direction sought with a large enough effect; inconclusive = small, poorly fitted or top-dose-only effect, or another doubt; inactive = no such curve, though single readings can be large; an effect the other way counts as inactive or inconclusive.

SMILES	TRPML1 blocker	GLP1R ag	TRPML1 agonist	GLP-1R inv ag	GLP1R cytotox
Cc1cccc(NC(=S)NC(NC(=O)c2ccco2)C(Cl)(Cl)Cl)c1 (configuration not stated)	41	-10%	2	1.1µM*	?
CN(Cc1ccccc1)S(=O)(=O)c1ccc(NC(=S)NC(=O)C(C)(C)C)cc1	0	-2%	0	?	-2%
CC(C)(C)c1ccc(OCC(=O)N(Cc2ccco2)Cc2ccccc2F)cc1	6	·	1	?	6%
CCn1c(NCc2ccccc2NS(=O)(=O)c2ccc(C)cc2)nc2ccccc21	-13	-5%	0	?	-27%
O=S(=O)(c1cccc(Cl)c1)c1nnn2c1nc(NC1CCCC1)c1sccc12	-4	·	1	13%	-17%
Cc1c(C(=O)NCc2cccc(Cl)c2)sc2ncnc(N(C)C3CCCCC3)c12	19	·	1	?	-4%
O=C(Nc1ccc(Br)cc1)c1cccc(C(=O)Nc2ccc(Br)cc2)c1	6	·	1	-12%	-1%
Fc1cccc(Cn2cc(C(=S)N3CCOCC3)c3ccccc32)c1	11	7%	3	?	5%
CC(C)(C)OC(=O)N(CCc1ccccc1)Cc1ccccc1OCc1cccc(NC(=O)C2CCC2)c1	5	1%	4	8.9µM*	-5%
CC(Sc1nc2sc3c(c2c(=O)n1-c1ccccc1)CCCC3)C(=O)O (configuration not stated)	-5	1%	2	33%	-6%
Cc1ccc(NC(=O)CN(C)CC(=O)Nc2sc3c(c2C(N)=O)CCC3)cc1	-8	12%	0	?	-14%
CCc1ccccc1NC(=O)Nc1cc(C(=O)NCc2cccc(F)c2)ccc1N1CCCC1	-6	·	0	20%	2%
Oc1[nH]c2c(Cl)cc(Cl)cc2c1N=NC(=S)NCC1CCCO1 (configuration not stated)	-2	11%	1	?	4µM*
Cc1ccc(S(=O)(=O)N2CCCC(C(=O)NCCc3ccc4c(c3)OCO4)C2)cc1 (configuration not stated)	3	-6%	0	13µM*	15%
CC1C(=O)N(S(=O)(=O)c2ccc([N+](=O)[O-])cc2)[C@H]1c1ccc2ccccc2c1 (some centres not stated)	-11	·	1	·	·
COc1ccc2[nH]c3c(NCCCOC(C)C)ncnc3c2c1	7	16%	0	4%	-2%
CCCN(CCC)S(=O)(=O)c1ccc2c(c1)N(CC(=O)NC(C)c1ccccc1)C(=O)CS2 (configuration not stated)	14	·	2	?	-17%
COc1cc(-c2nc(C(N)=O)c3c(n2)n(-c2cccc(C)c2)c(=O)n3C)cc(OC)c1OC	-1	-1%	2	11%	-3%
CCOc1ccc(CCNC(=O)c2cc3sc(CC)cc3n2C)cc1OCC	0	·	2	?	-4%
Cn1c(-c2ccccc2)cc2ccccc21	32	4%	1	-12%	-2%
CCCCOP(=O)(OCCCC)C(Nc1ccccc1)c1ccc2c(c1)OCO2 (configuration not stated)	38	-32%	0	7.9µM*	-8%
CCN1C/C(=C\c2cccc([N+](=O)[O-])c2)C(=O)/C(=C/c2cccc([N+](=O)[O-])c2)C1	1	-17%	0	?	5µM*
O=C(CN1CCN(c2ncc(C(F)(F)F)cc2Cl)CC1)N1CCN(c2ncc(C(F)(F)F)cc2Cl)CC1	9	-5%	1	4.5µM*	3%
CCc1ccccc1NC(=O)c1ccc2[nH]c(C)c(C)c2c1	4	·	0	-19%	-1%
CCNc1nc(NC(C)(C)C)nc(SC(C(C)=O)C(C)=O)n1	5	-5%	1	8.9µM*	-10%
SMILES	TRPML1 blocker	GLP1R ag	TRPML1 agonist	GLP-1R inv ag	GLP1R cytotox
CN1CCN(CC2(O)CCN(S(=O)(=O)c3ccc(Cl)cc3)CC2)CC1	-11	4%	0	0.89µM*	15%
CCC(=O)N(CCC(c1ccccc1)c1ccc2c(c1)OCO2)Cc1ccc(OC(C)C)cc1 (configuration not stated)	25	-4%	4	13µM*	-12%
O=S(=O)(NCCSc1ccccc1)c1ccc(F)cc1	15	13%	0	10µM*	19%
CC(=O)Nc1cccc(-c2cnc(N)c(C(=O)c3cccnc3)n2)c1	2	-18%	0	?	-9%
COc1ccc(S(=O)(=O)N2CCOc3ccccc32)cc1	-23	-3%	5	3.5µM*	?
COc1ccc2oc(C(=O)OCC(=O)N(Cc3ccccc3)C(C)C)c(C)c2c1	8	15%	2	11µM*	3%
CC(C)[C@H](NC(=O)N1CCn2c1nc1ccccc12)C(=O)N[C@H](Cc1ccccc1)C(=O)O	·	-5%	·	8%	-1%
CCOC(=O)c1sc(NC(=S)NC(=O)C2CCCC2)cc1C	1	13%	0	?	-4%
O=C1c2ccsc2SCCN1Cc1ccc(Cl)cc1Cl	-9	-3%	3	?	-6%
COC(=O)c1[nH]c2cc(C)ccc2c1NC(=O)CN1CCN(c2ccccc2OC)CC1	-3	-2%	-2	3.2µM*	-18%
CCOc1ccccc1NC(=O)Nc1ccc2c(c1)CCC2	11	13%	2	10µM*	-15%
CN1CCC(N(C)S(=O)(=O)c2ccc(NC(=O)COc3ccc(F)cc3Cl)cc2)CC1	27	3%	1	10µM*	2%
CC(C)CCNC(=O)c1cccc(-n2cnc3cccnc32)c1	-8	·	0	15%	5%
Nc1nc(-c2ccc(NC(=O)c3ccco3)cc2)cs1	-16	5%	1	7.9µM*	-5%
CC(C)(C)C(=O)CSc1ncnc2c1cnn2Cc1ccccc1	8	21%	4	3.5µM*	1%
CCc1ccccc1NC(=O)c1ccc(CN2CCC(Cc3ccccc3)CC2)cc1	-1	-2%	-1	8.9µM*	?
Cc1cccc(-c2nnc(SCc3ccc(C#N)cc3)n2Cc2ccco2)c1	40	1%	4	?	?
COc1ccccc1NC(=O)C1=C(C)Nc2nc(SCc3ccccc3)nn2C1c1cccs1 (configuration not stated)	35	·	2	18%	0%
Clc1cccc(-c2nc3ccccn3c2Nc2ccc3c(c2)OCCO3)c1	46	·	5	6.3µM*	-6%
CCOC(=O)CCCC(=O)N1CCN(/[N+]([O-])=N/Oc2ccc([N+](=O)[O-])cc2[N+](=O)[O-])CC1	-10	·	2	·	·
O=C(O)c1ccccc1-c1ccccc1C(=O)NNc1ccccc1	-15	-3%	-1	2.2µM*	-8%
CCOC(=O)c1ccc2[nH]c3c(c2c1)CCCC3C(=O)OCC (configuration not stated)	8	20%	2	5µM*	-9%
CNc1ccccc1C(C)(C)c1cc(-c2cccc([N+](=O)[O-])c2)no1	16	13%	0	?	-6%
